# Shown are actives, neighbours in structure and some others; about 3.5% of the full set was active somewhere.
# FBW7 activator: human FBW7 E3 ligase activation, primary screen. Q969H0. AlphaScreen FBW7–phospho-cyclin E peptide binding, activator screen. hit rate 0.13% among 650,000. normalized activity (activation), % at 26.1 µM; in the data active = normalized activity above about 1.9%;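 also: purified mutant Fbw7 with reduced substrate affinity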
# MITF inh: inhibitors of human MITF. hit rate 0.91% among 650,000. O75030. inhibition, % at 2.6 µM. AlphaScreen MITF homodimerization, bead proximity signal. AID 1259374; in the data active = inhibition above about 50%;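 also: 0% = vehicle wells with protein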
# Target sequence (O75030 whole entry, looked up): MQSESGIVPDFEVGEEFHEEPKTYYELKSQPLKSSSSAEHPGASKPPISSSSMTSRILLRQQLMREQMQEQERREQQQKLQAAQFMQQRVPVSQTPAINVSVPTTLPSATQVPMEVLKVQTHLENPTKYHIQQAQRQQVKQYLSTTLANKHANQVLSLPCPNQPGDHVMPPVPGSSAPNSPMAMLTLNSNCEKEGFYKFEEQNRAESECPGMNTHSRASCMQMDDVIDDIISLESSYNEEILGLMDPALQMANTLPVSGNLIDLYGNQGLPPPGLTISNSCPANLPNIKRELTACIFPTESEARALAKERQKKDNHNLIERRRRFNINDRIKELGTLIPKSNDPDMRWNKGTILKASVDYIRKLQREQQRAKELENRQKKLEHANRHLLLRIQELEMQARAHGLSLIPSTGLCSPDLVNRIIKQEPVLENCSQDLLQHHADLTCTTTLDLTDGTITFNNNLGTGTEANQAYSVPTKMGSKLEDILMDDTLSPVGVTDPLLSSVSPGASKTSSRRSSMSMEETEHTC
# GPR151 ag: human GPR151 activation. Q8TDV0. PathHunter beta-arrestin GPR151 cells, luminescence. activation, % at 11.2 µM. hit rate 1% among 650,000. AID 1508602; in the data active = activation above about 4.9%;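 also: 0% = median of compound wells and 100% = cells with positive control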
# TEAD-YAP inh: TEAD-YAP interaction inhibition; HEK-TIYL cells, TEAD-Gal4/YAP UAS-luciferase luminescence; inhibition, % at 9.12 µM; hit rate 1.4% among 640,000; AID 1259422; in the data active = inhibition above about 32%;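 also: 0% = median of test compound wells and 100% = reference inhibitor wells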
# MITF confirm: confirmation of human MITF inhibitors; inhibition, % at 2.6 µM; shares compounds with MITF inh; AlphaScreen MITF homodimerization, biotin/His-MITF beads; AID 1259372; hit rate 16% among 4,700;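 active = inhibition above a cutoff derived from the DMSO control wells, cut at about 28% in these data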;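 also: 0% = MITF dimer wells with DMSO only; inhibitors lower the bead chemiluminescence by keeping MITF from dimerizing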
# AS interf DR: optically interferes with AlphaScreen signal in dose response. IC50, µM. hit rate 6% among 480. AID 1259373. AlphaScreen optical interference counterscreen, cell-free. shares compounds with MITF inh; call rule not given here
# AlphaScreen intf2: optically interferes with AlphaScreen signal. shares compounds with MITF inh. LysRS AlphaScreen counterscreen, signal interference, triplicate. inhibition, % at 2.6 µM. hit rate 7.6% among 4,700;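 active = inhibition above a cutoff derived from the DMSO control wells, cut at about 30% in these data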
# * marks the source's active call; other numbers are inactive results; x = no result given.
SMILES,FBW7 activator,MITF inh,GPR151 ag,TEAD-YAP inh,MITF confirm,AlphaScreen intf2,others
CCN1CCN(CCOc2ccc([N+](=O)[O-])c(C)c2)CC1,0.5,64.9*,-0.9,-14.4,6.9,7.1,
Cn1c(C(=O)N2CCN(c3ncccn3)CC2)cc2c(=O)[nH]c3ccccc3c21,0.7,7.8,-0.9,-0.8,x,x,
O=C(OC1CCCC1=O)c1ccc(S(=O)(=O)N2CCCCC2)cc1 (stereo unspecified),-0.1,73.9*,-0.5,-7.2,64.5*,2.2,AS interf DR=>6.64
CCN(CC)c1nc(C)nc2sc(C(=O)Nc3ccc(F)cc3F)c(C)c12,0.0,5.4,-1.5,-1.4,x,x,
CC1(c2cc(C(F)(F)F)n3nc(C(=O)N4CCC(c5ccncc5)CC4)cc3n2)CC1,-0.2,55.9*,1.1,-20.7,-14.6,-6.6,
CC(C)n1cnc2c(NCc3cccnc3)nc(NC3CCN(Cc4ccccc4)CC3)nc21,-0.1,7.8,0.9,-2.0,x,x,
COc1ccc(C(=O)COC(=O)C(Cc2c[nH]c3ccccc23)NC(=O)c2ccco2)cc1 (stereo unspecified),0.0,-3.0,-0.4,-2.8,x,x,
Cc1cc(C(F)(F)F)nc(SCC(=O)Nc2ncc(C(F)(F)F)cc2Cl)n1,0.0,-2.5,0.5,-1.7,x,x,
CC(=O)c1ccc(N2CCN(Cc3ccccc3[N+](=O)[O-])CC2)cc1,0.1,50.8*,0.1,-12.2,1.3,2.2,
COc1ccc(C(=O)c2sc3nc4c(cc3c2N)C(=O)CCC4)cc1,-0.1,-12.3,2.0,-3.5,x,x,
Cc1cc(OCCN2CCC(C)CC2)ccc1[N+](=O)[O-],-0.1,51.9*,-0.1,-30.5,0.9,7.9,
CCCNc1ccnc2c(-c3ccc(N(C)C)cc3)cnn12,-0.7,12.5,-0.7,8.4,x,x,
COc1cc(Nc2cccc(C(N)=O)c2)cc(OC)c1OC,0.0,72.8*,-1.2,-0.1,3.5,4.5,
O=C(CNCc1ccccc1Cl)Nc1ccc(C(=O)N2CCCCC2)cc1,0.1,71.7*,-0.4,-0.3,15.6,17.6,
CN(C)CCCn1c(SCc2ccccc2)nnc1-c1ccncc1,-0.1,72.8*,0.4,-8.3,9.4,10.7,
CCOc1cc(CN2CCN(Cc3ccccc3F)CC2)ccc1OC,0.1,65.4*,-1.0,-7.4,-15.2,-1.9,
COCCNC(=O)CSc1nccn1Cc1ccccc1,0.0,-15.9,-2.0,-7.7,x,x,
Cc1cc(NC(=O)c2ccco2)n(-c2nc3ccccc3[nH]2)n1,0.1,6.9,0.4,27.8,x,x,
Cn1c(-c2ccc(F)cc2)cnc1NCc1cccc(F)c1,0.5,52.7*,-0.6,-8.7,-4.3,-4.8,
O=[N+]([O-])c1ccccc1CN1CCN(CC2CC3C=CC2C3)CC1 (stereo unspecified),-0.2,66.6*,-0.4,6.4,-2.1,-1.4,
COC(=O)C1=C(C)OC(N)=C(C#N)C1c1ccccc1C(F)(F)F (stereo unspecified),0.0,-8.1,-1.2,2.0,x,x,
CCOC(=O)/C(C#N)=C/Nc1ccc(Br)cc1,-0.1,-1.7,2.0,-17.7,x,x,
COc1cc(NC(=O)c2cccc(-n3ncc4cc(Nc5ccccc5Cl)ccc43)c2)cc(OC)c1OC,0.2,-4.3,-0.8,23.4,x,x,
COc1cc(/C=N/NC(=O)C(=O)N2CCC(C)CC2)ccc1O,0.1,-7.2,0.5,10.8,x,x,
O=C(O)c1cccc2[nH]c(C(F)(F)F)nc12,0.2,15.6,0.7,11.5,x,x,
SMILES,FBW7 activator,MITF inh,GPR151 ag,TEAD-YAP inh,MITF confirm,AlphaScreen intf2,others
COc1ccc(S(=O)(=O)N2CCC(N3CCOCC3)CC2)cc1,0.0,54.0*,1.3,2.9,7.8,8.6,
Oc1ccc(CN2CCOCC2)c2cccnc12,-0.4,90.8*,-0.4,67.1*,99.0*,99.2*,
Cc1ccc(-c2ccccc2)n1-c1ccc(C(=O)O)cc1,-0.2,0.0,-1.5,-9.4,x,x,
CC1CCN(Cc2nc3c(c(=O)n(C)c(=O)n3C)n2Cc2ccc(F)cc2)CC1,0.2,50.8*,0.7,1.9,5.9,13.2,
CC(C)c1ccc(OCCCCN2CCNCC2)cc1,-0.3,61.9*,-1.7,11.4,-2.2,11.5,
CC1CCCCC1N1CCN(Cc2ccco2)CC1 (stereo unspecified),0.1,69.4*,-0.7,4.6,-2.6,5.1,
O=[N+]([O-])c1ccccc1CN1CCN(Cc2ccc3c(c2)OCO3)CC1,-0.2,58.7*,-0.4,-9.8,18.5,36.2*,
CCOc1ccc(CN2CCN(C(=O)c3cccs3)CC2)cc1,-0.1,59.9*,-0.7,8.4,9.4,14.0,

# Screens from PubChem.
